This note sets out measurements from PubChem BioAssay AID602163 (The Scripps Research Institute Molecular Screening Center, 2012).

Among all 360,000 compounds or so, about 1,100 (0.31%) were called active. The entries come from a sample that favours actives as a whole. Values without a mark were called inactive. Rule as the data show it: active = activation above about 7.5%; inactive = the rest.

The experiment relates to Methionine sulfoxide reductase A (Bos taurus). Description: activation of methionine sulfoxide reductase A – biochemical, absorbance, bovine, HTS, primary screen (AID 602163).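 Also: 0% = vehicle and 100% = reference activator.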 To be noted: purified bovine MsrA, absorbance read-out; at 10.6 µM; stronger effect = higher value.
Take `CC(=O)NC(Cc1c[nH]c2ccccc12)C(=O)NCCc1ccccc1` (configuration not stated): the activation is -3.82%.

Turning to `CC(=O)NC(Cc1c[nH]c2ccccc12)C(=O)O` (configuration not stated), the activation was 9.9% (active).

Take `O=C(N[C@@H](Cc1c[nH]c2ccccc12)C(=O)O)OCC1c2ccccc2-c2ccccc21`: the activation is 0.63%.

With `NS(=O)(=O)c1cccc(NC(=O)CC23CC4CC(CC(Br)(C4)C2)C3)c1`, the activation was -2.66%.

As for `C#CCO[C@@H]1C[C@H](n2cnc3c(=O)[nH]c(NC(=O)C(C)C)nc32)O[C@@H]1CO`, the activation was -0.46%.

Regarding `COc1cc(NC(=O)c2ccccc2)c(OC)cc1NC(=O)Cc1ccccc1`, the activation is 0.53%.

Consider `C/C(=N\NC(=O)c1ccc(C)cc1)C1C(=O)c2ccccc2C1=O`, for which the activation was -5.75%.

Turning to `O=C(NC1=CC(=O)c2ccccc2C1=O)c1ccccc1`, the activation is 18.2% (active).

On to `O=C(CSCc1c(Cl)cccc1Cl)NN1C(=O)c2ccccc2C1=O`, for which the activation is -2.13%.

As to `O=C(COC(=O)Cc1ccc(Br)cc1)Nc1ccc(N2CCOCC2)cc1`, the activation is -1.14%.

`Cn1c(SCC(=O)N2CCCC2)nnc1-c1cccs1`: the activation is -0.73%.

For the compound `O=C(CSc1ncccn1)N1CCCC1`, the activation is -3.29%.

Consider `O=C(CSc1n[nH]c(-c2cccs2)n1)N1CCCCC1`, for which the activation is 8.31% (active).

As to `CCCCn1c(N)c(N(CC(C)C)C(=O)CSc2ccc([N+](=O)[O-])cc2)c(=O)[nH]c1=O`, the activation is -3.75%.

With `COc1ccc([C@H]2CC(=O)C=C(c3ccc(C)cc3)C2)cc1`, the activation was -3.05%.

Turning to `COc1ccc([C@H]2CC(=O)C=C(/C=C/c3ccccc3)C2)cc1`, the activation is 8.06% (active).

For the compound `COc1ccc([C@H]2CC(=O)C=C(/C=C/c3ccc(Cl)cc3)C2)cc1`, the activation was -1.21%.

In the case of `O=C(Nc1cccn(Cc2c(Cl)cccc2Cl)c1=O)c1ccc(Cl)cc1`, the activation was 2.68%.

`CC(Sc1nnc(CNC(=O)c2ccccc2F)n1C)C(=O)Nc1nccs1` (configuration not stated): the activation is 0.09%.

With `O=C(Nc1ccccc1F)c1ccccc1-c1ccccc1`, the activation is -1.97%.

With `O=C(O)c1ccccc1NC(=O)c1ccccc1-c1ccccc1C(=O)O`, the activation is 7.87% (active).

As for `O=C(O)c1ccccc1-c1ccccc1C(=O)Nc1ccccc1Br`, the activation was -10.3%.

Turning to `O=C(O)c1ccccc1-c1ccccc1C(=O)NCCc1ccccc1`, the activation was -13.5%.

As to `O=C(O)c1ccccc1-c1ccccc1C(=O)Nc1nccs1`, the activation was -2.03%.

Consider `O=C(O)c1ccccc1-c1ccccc1C(=O)Nc1cccc2ccccc12`, for which the activation was 11.4% (active).

For the compound `N#Cc1ccc(OCCN2C(=O)NC3(CCSC3)C2=O)cc1` (configuration not stated), the activation was -0.26%.

In the case of `CCN(CC)S(=O)(=O)c1ccc(OC(C)C)c(N)c1`, the activation was -3.46%.

As for `COc1ccc(S(=O)(=O)N2CCOCC2)cc1NC(=O)CC1CC2CCC1C2` (configuration not stated), the activation was -3.8%.

Turning to `CC(=O)N(O)CCCCCNC(=O)CCC(=O)N(O)CCCCCNC(=O)CCC(=O)N(O)CCCCCNC(=O)CCC(=O)O`, the activation was 8.82% (active).

Consider `CN1CCN(c2ccc(CNS(=O)(=O)c3cccc(F)c3)cc2)CC1`, for which the activation was -2.8%.

As to `COC(=O)c1c(C)cc(O)c(C)c1O`, the activation is 3.54%.

For the compound `O=C(COC(=O)c1n[nH]c2ccccc12)Nc1ccccc1Br`, the activation was -2.21%.

As to `COC(=O)C1(O)CC(C(C)C)=NN1C(=O)c1ccc(Cl)cc1` (configuration not stated), the activation is -2.59%.

For the compound `CC1=NNC(=O)C1CCC(=O)N/N=C\c1ccc(Cl)c(Cl)c1` (configuration not stated), the activation is -2.03%.

For `NC1=CC(=O)C(=O)c2cccnc21`, the activation was 15.2% (active).

On to `CCC(C)N1C(=O)S/C(=C/c2ccc(Sc3nc4ccccc4[nH]3)o2)C1=O` (configuration not stated), for which the activation is -7.08%.

Turning to `O=C(O)C1CCCCC1C(=O)Nc1ccc(Cl)cc1` (configuration not stated), the activation was 9.28% (active).

Consider `CCN(CC(=O)Nc1ccccc1OC)C(=O)CC1CC2CCC1C2` (configuration not stated), for which the activation is 7.82% (active).

As for `O=c1c2cc(Br)ccc2nc(-c2cccc(Cl)c2)n1O`, the activation is 8.68% (active).

As for `O=C(CN1C(=O)NC2(CCCC2)C1=O)OCCOc1ccc(F)cc1`, the activation is -0.72%.

Take `S=c1[nH]nc(Nc2ccccc2)s1`: the activation is 3.66%.

Turning to `COC(C/C=C/C(=O)[C@@H](C)OCc1ccccc1)OC`, the activation was 5.11%.

As for `COc1ccc(C(=O)OCC(=O)Nc2ccc3[nH]c(=O)[nH]c3c2)c(OC)c1OC`, the activation was 1.62%.

On to `FC(F)(F)C1CCCN(c2nsc3ccccc23)C1` (configuration not stated), for which the activation was 13% (active).

Turning to `COCc1cccc(-c2csc(C(O)c3ccc(F)cc3)n2)c1` (configuration not stated), the activation is -2.06%.

In the case of `CC(C)(C)C(=O)CCN1C(=O)C2(OCCO2)c2ccccc21`, the activation was 10.5% (active).

Turning to `COC(=O)C1CCN(C(=O)COC(=O)c2cc(S(=O)(=O)N3CCOCC3)ccc2C)CC1`, the activation is -0.23%.

Turning to `O=c1onc(-c2cccs2)n1Cc1ccccc1`, the activation is -2.25%.

Take `COc1ccc(CCNC(=O)CN2CCC(n3nnc4cc(F)ccc43)CC2)cc1OC`: the activation is -2.2%.

Consider `COc1ccc(C(=O)OCC(=O)c2ccc(Cl)s2)c(OC)c1OC`, for which the activation was -1.71%.

With `O=C(NCc1ccccc1)C1c2ccccc2OCC(=O)N1CCCN1CCOCC1` (configuration not stated), the activation was -2.2%.

`COc1cccc(CNn2cn[nH]c2=S)c1OCc1ccccc1`: the activation was -8.32%.

On to `COc1ccccc1NC(=O)CCN1CCN(c2ccc(Cl)cc2)CC1`, for which the activation is -3.09%.

Turning to `CCCCNC(=O)OC(C)CNC(=O)OC` (configuration not stated), the activation is 8.8% (active).

For the compound `O=C(NC1CCN(C(=S)Nc2ccc(Cl)cc2)CC1)C1CCCCC1`, the activation was -9.13%.

On to `O=C(Nc1c(Br)cc2c(c1Br)Cc1cc([N+](=O)[O-])ccc1-2)C(Cl)Cl`, for which the activation is -0.8%.

On to `CC(C)NC(=S)NN=C1CCCCCCCCCCC1`, for which the activation is -2.24%.

As for `CN1C(=O)c2ccccc2C(C(=O)NCCCN2CCCC2)C1c1c[nH]c2ccccc12` (configuration not stated), the activation was -1.12%.

For `O=C(CC1(O)C(=O)N(CN2CCOCC2)c2ccccc21)c1ccccc1` (configuration not stated), the activation was -7.26%.

In the case of `CCn1c(C)nc2c1C(=O)c1ccccc1C2=O`, the activation is 6.51%.

In the case of `S=c1nccc(-c2cc(Cl)sc2Cl)[nH]1`, the activation was -10.9%.

`O=C(O)CC(CC(=O)N1CCOCC1)c1ccccc1` (configuration not stated): the activation is -2.3%.

`O=C(Cc1ccc(NC(=O)C2CCCN(C(=O)C3CCCCC3)C2)cc1)Nc1cccc(C(=O)N2CCCCC2)c1` (configuration not stated): the activation is 8.7% (active).

For the compound `O=C(c1ccco1)N1CCN(CCOc2ccccc2)CC1`, the activation was -3.77%.

Take `COc1ccc(C2C(C(C)=O)=C(O)C(=O)N2c2nccs2)cc1` (configuration not stated): the activation was -4.03%.

Turning to `CC(C)CCNC(=O)C1CCC(CNc2c(N3CCC(C)CC3)c(=O)c2=O)CC1` (configuration not stated), the activation is -7.85%.

Take `CSC1=NC2(C)CCCCC2C12C=CC(=O)C=C2` (configuration not stated): the activation is -3.42%.

Turning to `C/C(Cc1ccccc1)=N\NC(=O)CNC(=O)c1ccc2c(c1)OCCO2`, the activation is -1.01%.

On to `O=C(OCC(=O)N1CCN(c2ccccc2)CC1)c1ccc([N+](=O)[O-])s1`, for which the activation is 8.9% (active).

Consider `Cc1cccc(-n2cnc(C(=O)NNC(=S)Nc3ccccc3)c2)n1`, for which the activation is -2.6%.

Turning to `c1ccc(CNCc2ccc(CNCc3ccccc3)cc2)cc1`, the activation is -4.45%.

As to `O=C(O)C1OC(C(=O)O)C2C1C(F)(F)C2(F)F` (configuration not stated), the activation is 0.7%.

For the compound `COc1ccc(Cl)cc1NS(=O)(=O)c1cccc(C(=O)NCC2CCCO2)c1` (configuration not stated), the activation was 8.29% (active).

`O=C(Nc1ccc(S(=O)(=O)Nc2ncccn2)cc1)C12CC3CC(CC(C3)C1)C2`: the activation was -5.78%.

For `O=C(COC(=O)CSc1nnc(-c2ccc(Cl)cc2)o1)Nc1cc(Cl)cc(Cl)c1`, the activation was -3.64%.

Take `CN(C(=O)c1cccc(NC(=O)Cc2ccc(NC(=O)C3CCCN(C(=O)C4CCCC4)C3)cc2)c1)C1CCC1` (configuration not stated): the activation is -1.96%.

Consider `O=C(NC1CCCC1)C1c2ccccc2OCC(=O)N1Cc1ccccc1` (configuration not stated), for which the activation is -2.39%.

Turning to `COC(=O)CN1C(=O)C(O)=C(C(C)=O)C1c1ccc([N+](=O)[O-])cc1` (configuration not stated), the activation is 8.27% (active).

`COc1ccc(Cl)cc1NS(=O)(=O)c1cccc(C(=O)NC2CCC(O)CC2)c1` (configuration not stated): the activation was -0.8%.

As for `S=c1[nH]nc(NCCc2ccccc2)s1`, the activation was 10.4% (active).

As for `COc1ccc(C(=O)COC(=O)c2ccc([N+](=O)[O-])s2)cc1OC`, the activation is 12.4% (active).

As for `O=C(Nc1ccc2c(c1)OCCO2)C(c1ccc(F)cc1)N1CCCCC1` (configuration not stated), the activation was -9.07%.

As for `COc1ccccc1-n1c(C)nc2cc(C(=O)NCc3ccc4c(c3)OCO4)ccc21`, the activation is -1.98%.

Consider `CCc1cc2c(=O)n(-c3ccccc3)c(SCC(=O)O)nc2s1`, for which the activation was -3.91%.

On to `COc1ccccc1NC(=O)CSc1nnc(Cc2cccn2C)n1-c1ccc(F)cc1`, for which the activation was -0.41%.

Consider `Cc1nccn1CCCNC(=O)CC1C(=O)NCCN1Cc1ccc(Cl)c(F)c1` (configuration not stated), for which the activation was -5.91%.

Consider `CN1CCN(Cc2c(C(=O)N3CCc4ccccc4C3)nc3ccc(Cl)cn23)CC1`, for which the activation was -13%.

In the case of `O=C(O)C#Cc1cccc2ccccc12`, the activation is -6.37%.

Turning to `CC(=O)C1=C(O)C(=O)N(c2ccc(Br)cc2)C1c1ccc([N+](=O)[O-])cc1` (configuration not stated), the activation is -4.41%.

For the compound `Cc1cc(OC(C)C(=O)Nc2ccc(S(=O)(=O)Nc3onc(C)c3C)cc2)cc(C)c1Cl` (configuration not stated), the activation was -4.68%.

Turning to `CCn1c(SCC(=O)Nc2cc(C)ccc2C)nnc1-c1cnccn1`, the activation is -14%.

For `CCOC(=O)Cc1csc(NC(=O)CSc2nnc(-c3cccnc3)n2Cc2ccco2)n1`, the activation was -2.57%.
